Vif imaging: HIV Vif self-association inhibitors, primary screen, imaging, HEK293T, single point | AID 602346, 2012 | inhibition, % at 7.49 µM | 340,000 compounds, 0.35% hits | HEK293T cells, Vif self-association by quenched fluorescence, 24 h; in the data active = inhibition above about 50%, passing the limit was not always enough; inconclusive = no clear call, values can overlap the other calls; inactive = below about 31%
MITF act: activators of MITF-driven TRPM1 promoter reporter, primary screen, cell-based, SK-MEL-5, luciferase, single point; SK-MEL-5 TRPM1-promoter luciferase, 24 h; % of positive control, neutral wells = 0; activation, % at 12.5 µM; 300,000 compounds, 0.75% hits; AID 588334, 2011;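 active = mean activation of at least 80% with every replicate also reaching 80%; inconclusive = mean reaches 80% but some replicate falls short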;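 note: 0% = neutral control wells and 100% = parthenolide positive control wells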
PvdQ acylase: P. aeruginosa PvdQ acylase inhibitors, primary screen, biochemical, fluorescence, plate reader and imaging, single point; purified PvdQ acylase; inhibition, % at 10 µM; AID 488965, 2010; 340,000 compounds, 0.063% hits; PvdQ acylase [Pseudomonas aeruginosa LESB58]; in the data active = inhibition above about 30%, passing the limit was not always enough; inconclusive = no clear call, values can overlap the other calls;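 note: 0% = vehicle neutral wells and 100% = reference inhibitor wells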
esBAF inh: Bmi1 luciferase reporter increase in mESCs, primary screen, esBAF inhibitor project, mouse ES cells, Bmi1 luciferase knock-in, single point; 24 h; 100% = twice the neutral-well signal; reporter increase, % at 12.5 µM; 350,000 compounds, 2% hits; AID 602393, 2012; in the data active = activation above about 40%; inconclusive = no clear call, values can overlap the other calls;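 note: 0% = median of the plate's neutral control wells and 100% = double that signal; a rise in the Bmi1 reporter signal indicates esBAF inhibition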
N-glyco inh: increase of ERlucT glycosylation luciferase signal, primary screen, N-linked glycosylation inhibitor project, D54 ERlucT cells, luminescence, set 2; D54 ERlucT glycosylation luciferase reporter, 24 h; percent of 100 nM tunicamycin response; reporter increase, % at 12.5 µM; 360,000 compounds, 0.23% hits; AID 588692, 2011;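 active = mean luciferase reporter signal, scaled so untreated is 0 and the glycosylation-blocking control 100, at or above a set limit in every replicate; inconclusive = mean reaches the limit but not every replicate does; inactive = mean below the limit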;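 note: luciferase carries N-glycosylation sites so blocking glycosylation raises the light; 0% = median of neutral control wells and 100% = median of 100 nM tunicamycin wells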
Wnt act: Wnt/beta-catenin pathway activators, primary screen, cell-based, plate reader, single point. Wnt/beta-catenin reporter cell assay, activator. activation, % at 9.35 µM. 300,000 compounds, 1.2% hits. AID 743398, 2014; in the data active = activation above about 30%, passing the limit was not always enough; inconclusive = no clear call, values can overlap the other calls;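 note: 0% = neutral control wells and 100% = positive control wells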
Ring1 derepress: Ring1 mRNA increase in mouse ESCs, confirmation, esBAF inhibitor project, cell-based, mouse ESC, RT-qPCR, cherry-pick; shares compounds with esBAF inh; mouse ESC E14, Ring1 mRNA RT-qPCR fold change; fold change at 33 µM; 550 tested, under 10 active; AID 743176, 2013;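 active = Ring1 gene expression raised more than 2-fold over untreated cells in both replicates at either tested dose; inconclusive = only one replicate above 2-fold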;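 note: Ring1 transcript normalised to actin housekeeping signal by TaqMan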
Fgf4 repress: Fgf4 mRNA decrease in mouse ESCs, confirmation, esBAF inhibitor project, cell-based, mouse ESC, RT-qPCR, cherry-pick. shares compounds with esBAF inh. 550 compounds, 4% hits. AID 743177, 2013. Fgf4 expression fold change at 33 µM. mouse ESC E14, Fgf4 mRNA qPCR fold change; hits give low values;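 active = Fgf4 expression under 0.8 fold of control in both repeat measurements at one or both tested doses; inconclusive = under 0.8 fold in just a single repeat measurement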;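 note: Fgf4 transcript normalised to actin in duplex TaqMan qPCR; cells exposed to compound for 24 h before lysis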
Bmi1 derepress: esBAF inhibition via Bmi1 de-repression, confirmation, cell-based, RT-qPCR, mouse ESC, single point, cherry-pick. shares compounds with esBAF inh. mouse ESE14 ES cells, Bmi1 mRNA qPCR fold; hits give high values. fold change at 33 µM. 550 tested, under 10 active. AID 743180, 2013;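 active = Bmi1 expression fold change above 6 at either tested concentration, seen in replicate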;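 note: higher fold means more Bmi1 de-repression and stronger esBAF inhibition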
A549 tox SP: A549 cell cytotoxicity, cytotoxicity control, plate reader, single point, cherry-pick. cell viability change % (negative = cytotoxic), % at 25 µM, hits read low. 550 tested, under 10 active. shares compounds with esBAF inh. AID 743188, 2013; call rule not given here
HepG2 tox SP: HepG2 cell cytotoxicity, cytotoxicity control, plate reader, single point, cherry-pick; shares compounds with esBAF inh; hits give low values; activity change, negative = inhibition, % at 25 µM; 550 compounds, 4% hits; AID 743189, 2013; in the data active = activity change below about -50%
HEK293 cytotox SP: HEK293 cell cytotoxicity, cytotoxicity control, plate reader, single point, cherry-pick; shares compounds with esBAF inh; activity change, negative = inhibition, % at 25 µM, hits read low; 550 compounds, 3% hits; in the data active = activity change below about -38%, passing the limit was not always enough
* marks the source's active call; other numbers are inactive results; ? = inconclusive; / = no result given. Most compounds without a hit are left out; they make up all but 2.9% or so of the library.

SMILES | Vif imaging | MITF act | PvdQ acylase | esBAF inh | N-glyco inh | Wnt act | Ring1 derepress | Fgf4 repress | Bmi1 derepress | A549 tox SP | HepG2 tox SP | HEK293 cytotox SP
CC(=O)Nc1ccc(C(=O)OCc2ccccc2Cl)cc1 | 1 | 37 | -10 | / | -3 | 0 | / | / | / | / | / | /
CN(C)CCCN1C(=O)c2cc3ccccc3cc2C1=O | 7 | / | 2 | 4 | 2 | 0 | / | / | / | / | / | /
COc1cccc(C(=O)c2cc3cc(Cl)ccc3[nH]2)c1 | -1 | 23 | -12 | 78* | 12 | 14 | 1 | ? | 2.5 | -6 | -34 | 5
O=C(O)C[C@H]1C[C@@H]2c3cc(NC(=O)C4CCC4)ccc3O[C@@H]2[C@H](CO)O1 | / | / | / | 3 | / | / | / | / | / | / | / | /
COc1ccc(C)cc1Nc1nc(-c2c[nH]c3ccccc23)cs1 | -3 | 6 | -23 | / | 1 | -6 | / | / | / | / | / | /
COc1ccc(OCc2cc(C(=O)NC(C)Cc3cnccn3)no2)c(Cl)c1 (stereo not given) | -4 | 65 | -3 | 61* | 2 | -1 | 0.84 | 0.92 | 1.4 | -7 | -21 | -2
COc1cc(/C=C/c2nc3ccccc3c(=O)[nH]2)cc(OC)c1OC | -8 | 23 | -10 | 28 | -1 | 9 | / | / | / | / | / | /
Cc1ccc(OC(=O)c2cccc(S(=O)(=O)N(C)C)c2)c(-n2nc3ccccc3n2)c1 | 6 | 30 | -18 | 8 | -2 | -4 | / | / | / | / | / | /
CN(C)c1ccc(-c2ccc3oc(-c4ccsc4)cc(=O)c3c2)cn1 | -2 | 124* | 5 | 69* | -1 | 38* | 1.1 | 0.86 | 1.1 | -22 | 10 | -24
CCCNC(=O)C[C@@H]1CC[C@H]2[C@H](COc3ccc(NC(=O)c4cccc(C(F)(F)F)c4)cc3C(=O)N2C)O1 | / | / | / | 0 | / | / | / | / | / | / | / | /
O=S(=O)(c1ccc2ccccc2c1)N1CCN(S(=O)(=O)c2c(F)cccc2F)CC1 | -2 | 55 | -14 | 80* | -6 | 22 | 1.1 | ? | 1.3 | -10 | -8 | -5
CNC(=O)c1ccc(-c2ccccc2)s1 | 7 | 32 | -2 | 58* | 1 | 3 | 1 | ? | 1.1 | -4 | 36 | 5
COC(=O)C(Cc1ccc(OC(=O)c2ccc(Cl)cc2)cc1)N1Cc2ccccc2C1=O (stereo not given) | -2 | 28 | -2 | 72* | -4 | -1 | 1.2 | 0.84 | 1.2 | 3 | -30 | -5
O=C(Cc1ccccc1)N/N=C/c1ccccc1OCc1ccc(Cl)cc1 | 28 | 69 | -8 | 101* | -2 | / | 1.2 | ? | 2.7 | -17 | 10 | -14
C=CCNc1oc(-c2ccc(OC)cc2)nc1C#N | -8 | 63 | -5 | 79* | 0 | / | 0.95 | 0.92 | 1.4 | -2 | 10 | -12

From PubChem BioAssay
